Experimental data published in PubChem BioAssay.
The source made the active and inactive calls.

target: Luciferin 4-monooxygenase (Photinus pyralis) (UniProt P08659); assay: firefly luciferase enzyme inhibitors, primary screen, biochemical, luminescence, purified enzyme, 2006 set (AID 1141); details: SteadyGlo luminescence, 30 min, higher = more signal, called active from +8 up or from −8 down;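 also: cell-free assay with purified firefly luciferase at 100 ng per well in PBS; test concentration not given here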
Sequence (P08659 whole entry, looked up): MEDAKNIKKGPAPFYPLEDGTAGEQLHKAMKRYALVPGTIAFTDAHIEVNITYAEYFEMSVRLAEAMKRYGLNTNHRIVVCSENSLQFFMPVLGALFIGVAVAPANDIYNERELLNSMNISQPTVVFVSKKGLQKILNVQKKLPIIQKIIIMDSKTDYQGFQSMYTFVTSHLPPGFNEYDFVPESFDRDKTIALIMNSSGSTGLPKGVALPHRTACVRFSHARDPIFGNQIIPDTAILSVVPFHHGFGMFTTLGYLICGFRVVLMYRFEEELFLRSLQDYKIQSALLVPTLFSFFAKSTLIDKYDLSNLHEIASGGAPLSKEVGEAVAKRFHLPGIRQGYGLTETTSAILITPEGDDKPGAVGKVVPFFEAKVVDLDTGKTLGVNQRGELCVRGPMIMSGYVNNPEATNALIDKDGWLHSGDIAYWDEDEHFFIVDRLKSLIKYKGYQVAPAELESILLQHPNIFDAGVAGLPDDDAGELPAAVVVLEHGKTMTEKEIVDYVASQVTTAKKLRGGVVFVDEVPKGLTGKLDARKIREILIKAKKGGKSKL

Row | SMILES | z-score
1 | C=C(CCCC)/C(=C/C[C@@H](OC(C)=O)c1cccc(OCCO)c1)c1cc(C(=O)OC)ccc1OC | -0.132 (inactive)
2 | Cc1cccc([C@H]2C[C@H]3C(Br)=C[C@@]2(CO)C(=O)[C@]32CO2)c1 | 0.75 (inactive)
3 | CCCCN1CC=CC23O[C@@H]4/C=C\CCCOC(=O)C4[C@H]2C(=O)N(CCCCCCO)[C@@H]3C1=O (some centres not stated) | -0.0067 (inactive)
4 | C=CCNC(=O)[C@@H]1[C@H]2C(=O)O[C@H](c3ccccc3)[C@H](c3ccccc3)N2[C@H](c2ccc(OCCO)cc2)[C@@]12C(=O)N(C(=O)OCCOC)c1ccccc12 | 0.36 (inactive)
5 | COc1ccc(C(=O)Nc2ccc(CN3C(=O)[C@]4(O[C@H](CC(=O)N(CCO)Cc5ccccc5)[C@@H]([Si](C)(C)c5ccc(OC)cc5)[C@@H]4C)c4ccccc43)cc2)cc1 | 0.505 (inactive)
6 | COC(=O)Cn1c(C(=O)N(C)C)cc2c1C[C@H]1CN(C(=O)c3ccccc3)[C@@](Cc3ccccc3)(C(=O)OC)[C@@H]21 | 3.15 (inactive)
7 | CO[C@H]1O[C@H](CO)[C@@H](OC(=O)Nc2cccc(F)c2)[C@H](OC(=O)Nc2ccc3c(c2)OCO3)[C@@H]1OC(=O)Nc1ccc2c(c1)OCO2 | -4.46 (inactive)
8 | COC(=O)[C@@]1(Cc2ccc(F)cc2)[C@H]2c3cc(C(=O)N(C)C)n(Cc4cccc5ccccc45)c3C[C@H]2CN1C(=O)c1ccccc1 | 4.74 (inactive)
9 | CCOC(=O)C[C@H]1[C@H](OC(=O)Cc2ccc3c(c2)OCO3)[C@@H](NC(=O)CC(C)C)c2cc(OCCCO)ccc2N1C(=O)c1ccc2ccccc2n1 | 0.739 (inactive)
10 | O=C1O[C@H](c2ccccc2)[C@H](c2ccccc2)N2[C@H]1[C@@H](C(=O)N1CCN(c3ncccn3)CC1)[C@]1(C(=O)Nc3ccc(C#CC4(O)CCCCCC4)cc31)[C@H]2c1ccc(O)cc1 | -1.63 (inactive)
11 | COC(=O)C[C@H]1O[C@]2(C(=O)N(C)c3ccccc32)[C@@H](C)[C@@H]1[Si](C)(C)c1ccccc1 | 1.24 (inactive)

tested on: Wnt5a (protein binding on small-molecule microarray); assay: Wnt5a binders on small-molecule microarray, primary screen, biophysical, 635/667 nm fluorescence (AID 1142); details: 635 nm fluorescence, higher = more signal;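 also: fluorescence read at 667 nm with signal to noise per printed feature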

Row | SMILES | composite z-score
12 | CCCC[C@@H](O)C1=C(C)Cn2c(=O)n(-c3ccccc3)c(=O)n2[C@H]1CO | 0.0027
13 | CCOC(=O)C[C@H]1[C@H](OC(=O)c2cc3ccccc3oc2=O)[C@@H](NC(=O)Cc2ccc(OC)cc2)c2cc(OCCCO)ccc2N1C(=O)Cc1ccc(OC)cc1 | 0.0746
14 | COC(=O)C1=CC(CCCO)=CC(c2ccc(CN3CCCC3)cc2)N(C)C=C1C(=O)OC (configuration not stated) | 0.408
15 | CCOC(=O)C[C@H]1[C@H](OC(=O)c2ccc(-c3ccccc3)cc2)[C@@H](NC(=O)c2ccc(-c3ccccc3)cc2)c2cc(OCCCO)ccc2N1C(=O)c1ccccc1 | 0.131
16 | COc1ccc(C(=O)Nc2cccc(CN3C(=O)[C@]4(O[C@H](CC(=O)N(CCO)Cc5ccccc5)[C@@H]([Si](C)(C)c5ccc(OC)cc5)[C@@H]4C)c4ccccc43)c2)cc1 | 0.997
17 | O=C(N1CCOCC1)[C@]1(CCS(=O)(=O)c2ccccc2)N=C(c2ccc(OCCCO)cc2)O[C@@H]1c1ccccc1 | 0.308
18 | CC(C)c1ccc(NN2C(C(O)c3ccccc3)C=CC3C(=O)N(c4ccccc4)C(=O)C32)cc1 (configuration not stated) | 0.297
19 | COc1ccc([Si](C)(C)[C@H]2[C@H](CC(=O)N3CCC[C@H]3CO)O[C@@]3(C(=O)N(C)c4c(Br)cc(C)cc43)[C@@H]2C)cc1 | 1.55
20 | COCCCNC(=O)[C@]1(Cc2ccccc2N=[N+]=[N-])N=C(c2ccc(OCCCO)cc2)O[C@@H]1c1ccccc1 | 0.637
21 | [N-]=[N+]=NCc1ccccc1[C@H]1OC(c2ccc(OCCCO)cc2)=N[C@@]1(Cc1ccccc1N=[N+]=[N-])C(N)=O | 0.395
22 | C=CC[C@]1(C(=O)NCC(O)CO)N=C(c2ccc(OCCCO)cc2)O[C@H]1c1ccccc1CN=[N+]=[N-] (some centres not stated) | 0.176
23 | C[C@]1(C(=O)NC2CC2)c2ccccc2C(=O)N(Cc2cc(F)cc(C(F)(F)F)c2)[C@H]1c1ccc(CO)cc1 | -0.76
24 | CC(C)N1CC=CC23O[C@@H]4/C=C\CCCOC(=O)C4[C@H]2C(=O)N(C(C)CO)[C@@H]3C1=O (some centres not stated) | -0.603
25 | CCOC(=O)C[C@H]1[C@H](OC(=O)c2ccccc2-c2ccccc2)[C@@H](NC(=O)CC(C)C)c2cc(OCCCO)ccc2N1C(=O)c1ccccc1 | 0.167
26 | CN(C)CCCCNC(=O)[C@H]1C[C@H]2C(=O)N[C@@H](CCCCN(C)C)C(=O)N2[C@H]1c1ccc(O)cc1 | 0.215
27 | CC(CO)N1C(=O)[C@@H]2[C@H]3C(=O)OCC=C[C@H]3OC23C=CCN(c2ccc4ccccc4c2)C(=O)[C@@H]13 (some centres not stated) | -1.02
28 | CC(C)N1C(=O)[C@@]2(Cc3ccccc31)c1ccccc1C(=O)N(Cc1ccccc1)[C@H]2c1ccc(CO)cc1 | 0.164
29 | CCOC(=O)C1=CC[C@@H](c2ccccc2)N(S(=O)(=O)c2ccc(C)cc2)[C@@H]1C#N | 0.0432

Row | SMILES | composite z-score
30 | COc1ccc([Si](C)(C)[C@@H]2[C@@H](CC(=O)N(CCO)Cc3ccccc3)O[C@]3(C(=O)N(Cc4cccc(I)c4)c4ccccc43)[C@H]2C)cc1 | 0.546
31 | CO[C@H]1O[C@H](CO)[C@@H](OC(=O)CCc2ccccc2)[C@@H]2OC(=O)[C@@H](Cc3ccc4ccccc4c3)C/C=C/C[C@H](Cc3ccc4ccccc4c3)C(=O)O[C@@H]12 | 0.0032
32 | O=C1O[C@H](c2ccccc2)[C@H](c2ccccc2)N2[C@H]1[C@@H](C(=O)O)[C@]1(C(=O)Nc3ccccc31)[C@H]2c1ccc(OCCO)cc1 | -0.0515
33 | O=C1c2ccccc2[C@@]2(Cc3ccccc3N(CC(F)(F)F)C2=O)[C@H](c2ccc(CO)cc2)N1Cc1ccccc1 | 0.104
34 | COCCCNC(=O)[C@@]1(Cc2ccccc2I)c2ccccc2C(=O)N(C2CCCCC2)[C@H]1c1ccc(CO)cc1 | 0.665
35 | COCCOC(=O)N1C(=O)[C@@]2(c3cc(C#CC4(O)CCCCCC4)ccc31)[C@H](C(N)=O)[C@H]1C(=O)O[C@H](c3ccccc3)[C@H](c3ccccc3)N1[C@@H]2c1ccc(OCCO)cc1 | 0.309
36 | CCCNC(=O)[C@@]1(Sc2ccc(C)cc2)CC(=O)N(Cc2cc(C(F)(F)F)cc(C(F)(F)F)c2)[C@@H]1c1ccc(CO)cc1 | -0.139
37 | C=C(CCCC)/C(=C/C[C@@H](OC(C)=O)c1cccc(OCCO)c1)c1cc(C(=O)OC)ccc1OC | -0.257
38 | Cc1cccc([C@H]2C[C@H]3C(Br)=C[C@@]2(CO)C(=O)[C@]32CO2)c1 | 0.253
39 | CCCCN1CC=CC23O[C@@H]4/C=C\CCCOC(=O)C4[C@H]2C(=O)N(CCCCCCO)[C@@H]3C1=O (some centres not stated) | -0.525
40 | C=CCNC(=O)[C@@H]1[C@H]2C(=O)O[C@H](c3ccccc3)[C@H](c3ccccc3)N2[C@H](c2ccc(OCCO)cc2)[C@@]12C(=O)N(C(=O)OCCOC)c1ccccc12 | 0.538
41 | COc1ccc(C(=O)Nc2ccc(CN3C(=O)[C@]4(O[C@H](CC(=O)N(CCO)Cc5ccccc5)[C@@H]([Si](C)(C)c5ccc(OC)cc5)[C@@H]4C)c4ccccc43)cc2)cc1 | 0.334
42 | COC(=O)Cn1c(C(=O)N(C)C)cc2c1C[C@H]1CN(C(=O)c3ccccc3)[C@@](Cc3ccccc3)(C(=O)OC)[C@@H]21 | 0.135
43 | CO[C@H]1O[C@H](CO)[C@@H](OC(=O)Nc2cccc(F)c2)[C@H](OC(=O)Nc2ccc3c(c2)OCO3)[C@@H]1OC(=O)Nc1ccc2c(c1)OCO2 | 0.22
44 | COC(=O)[C@@]1(Cc2ccc(F)cc2)[C@H]2c3cc(C(=O)N(C)C)n(Cc4cccc5ccccc45)c3C[C@H]2CN1C(=O)c1ccccc1 | 1.23
45 | CCOC(=O)C[C@H]1[C@H](OC(=O)Cc2ccc3c(c2)OCO3)[C@@H](NC(=O)CC(C)C)c2cc(OCCCO)ccc2N1C(=O)c1ccc2ccccc2n1 | 0.25
46 | O=C1O[C@H](c2ccccc2)[C@H](c2ccccc2)N2[C@H]1[C@@H](C(=O)N1CCN(c3ncccn3)CC1)[C@]1(C(=O)Nc3ccc(C#CC4(O)CCCCCC4)cc31)[C@H]2c1ccc(O)cc1 | 0.675
47 | COC(=O)C[C@H]1O[C@]2(C(=O)N(C)c3ccccc32)[C@@H](C)[C@@H]1[Si](C)(C)c1ccccc1 | 0.148
